# Measurements reported in PubChem BioAssay (EPA / NIEHS).
# A structure can be active in one record and inactive in another. The source made the active and inactive calls. Rule for the calls: active = hit-call score of the fitted dose curve at least 0.9, where 1 is the maximum; inactive = score below 0.9.
# Experiment: ATG_CRE_CIS: Attagene CIS-FACTORIAL HepG2 Assay for human cAMP Responsive Element (CRE) binding protein 3 (AID 2282926)
# Conditions: HepG2 CRE cis-reporter, Attagene multiplexed mRNA; actives raise or lower the signal
# Protocol: ATG_CIS is a cell-based, multiplexed-readout assay that uses HepG2, a human liver cell line, with measurements taken at 24 hours after chemical dosing in a 24-well plate.ATG_CRE_CIS is one of 52 assay component(s) measured or calculated from the ATG_CIS assay. It is designed to make measurements of mRNA induction, a form of inducible reporter, as detected with fluorescence intensity signals by Reverse transcription polymerase chain reaction (RT-PCR) and Capillary electrophoresis technology.Data from the assay component ATG_CRE_CIS was analyzed into 1 assay endpoint. This assay endpoint, ATG_CRE_CIS, was analyzed with bidirectional fitting relative to DMSO as the negative control and baseline of activity. Using a type of inducible reporter, measures of mRNA for gain or loss-of-signal activity can be used to understand the reporter gene at the transcription factor-level as they relate to the gene CREB3. Furthermore, this assay endpoint can be referred to as a primary readout, because this assay has produced multiple assay endpoints where this one serves a reporter gene function. To generalize the intended target to other relatable targets, this assay endpoint is annotated to the dna binding intended target family, where the subfamily is basic leucine zipper.
# Human liver HepG2 cells are transiently transfected with multiple reporter transcription units (MRTUs) in 6-well plates using FuGene 6 reagent (Roche; 3 ml FuGene/1 mg DNA). The MRTU constructs are regulated by a cis-regulating element (promoter). […] A major difference between the CIS and TRANS system is that in CIS activities of endogenous TFs are measured, whereas the TRANS assay evaluates changes in activities of exogenous, chimeric NR-Gal4 proteins. […] At the end of 24 hour incubation, total RNA was isolated using TriZol reagent (Invitrogen). The isolated RNA is then reverse-transcribed using oligo(dT) primer and Mo-MLV reverse transcriptase (Invitrogen) with DNAse I (Ambion) treatment for 30 min. The one-tenth of the produced cDNA was amplified by PCR using Taq DNA polymerase (Invitrogen) and two reporter sequence-specific primers. The PCR products were fluorescently labeled by primer extension with 6-arboxyfluorescein (6-FAM) 5'-labeled reporter sequence-specific primer (2 min at 95 C, 20 s at 68 C and 10 min at 72 C) and these products were digested with 5U of HpaI (New England Biolabs) for 2h at 37 C. The fragments were purified using Qiaquick PCR columns (Qiagen), analyzed on an ABI 3130xL genetic analyzer (Applied Biosystems) with peak positions identified by using a set of X-rhodamine (ROX)-labeled MapMarker1000 molecular weight standards (BioVentures). The raw capillary electrophoresis data was processed using Attagraph software (Attagene).
SMILES,outcome,AC50
CCOC(=O)CCN(SN(C)C(=O)Oc1cccc2c1OC(C)(C)C2)C(C)C,inactive,–
CC[N+](CC)(CC)CC,inactive,–
Nc1nc(N)nc(Cl)n1,inactive,–
[F][Sn]([c]1ccccc1)([c]1ccccc1)[c]1ccccc1,–,0.321 µM (active)
OCCN(CCO)CCO,inactive,–
c1ccc2c(c1)Oc1ccccc1O2,inactive,–
N#CCCC(Br)(C#N)CBr (stereo not given),–,53.5 µM (active)
Cc1cc(Cl)ccc1OC(C)C(=O)O (stereo not given),inactive,–
O=S1(=O)OC(c2cc(Br)c(O)c(Br)c2)(c2cc(Br)c(O)c(Br)c2)c2ccccc21,inactive,–
N#Cc1ccncc1,inactive,–
ClCCN1CCOCC1,inactive,–
Cc1cc(Cl)ccc1N,inactive,–
CC(C)(C)c1ccccc1O,–,174 µM (active)
c1csc(-c2ccc(-c3cccs3)s2)c1,inactive,–
C=C(C)C(=O)OCC(CC)CCCC (stereo not given),inactive,–
Cc1ccccc1OP(=O)(Oc1ccccc1)Oc1ccccc1,inactive,–
CCCCC(CC)COC(=O)Cl (stereo not given),inactive,–
CC(=Cc1ccccc1)[N+](=O)[O-],inactive,–
C[CH2][Hg][S]c1ccccc1C(=O)O,–,2.94 µM (active)
C=CC(F)(C(F)(F)F)C(F)(F)C(F)(F)F (stereo not given),inactive,–

SMILES,outcome,AC50
Cc1cc(-c2cc(C)c(N)c(C)c2)cc(C)c1N,inactive,–
C=CC(=O)[O][Sn]([CH2]CCC)([CH2]CCC)[CH2]CCC,–,0.412 µM (active)
O=c1oc2ccccc2c(O)c1C(CC(O)c1ccc(-c2ccc(Br)cc2)cc1)c1ccccc1 (stereo not given),inactive,39 µM (active)
CCOP(=S)(OCC)O/N=C(\C#N)c1ccccc1,inactive,–
Oc1cccc(-c2ccccc2)c1,inactive,–
c1ccc(-c2cccc(-c3ccccc3)c2)cc1,inactive,–
O=C(N[C@H]1CN2CCC1CC2)c1ccc2c(c1)OCCO2,inactive,–
CC(C)(c1ccc(O)c(-c2ccccc2)c1)c1ccc(O)c(-c2ccccc2)c1,inactive,–
CCNc1nc(NCC)nc(SC)n1,inactive,–
OCCCCO,inactive,–
CCOc1ccc(N)cc1,inactive,–
CC(=O)C(F)(F)C(F)(F)F,inactive,–
Cc1cccc(C)c1NC(=O)CN1CCCC1=O,inactive,–
C=CC(=O)NC(C)(C)CC(C)=O,inactive,–
NNCCO,inactive,–
O=NN1CCCCCC1,inactive,–
O=C(CBr)c1ccc(O)cc1,inactive,–
O=[N+]([O-])c1cc([As](=O)(O)O)ccc1O,inactive,–
O=C(O)C1(c2ccc3c(c2)OC[C@H](Cc2ccc(-c4ccccc4)cc2)[C@H]3O)CCCC1,inactive,–
